Test system: VDR:RXRa (NR concentration 270 nM, RXRa partner concentration 90 nM)
Test: PBM binding z-score (relative to random genomic background probes); higher = stronger binding; sequences stand for … in GC…GCGATTGACAGCGTAGAATGAAGG
Protocol: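 Protein-binding microarray (Agilent 4x180K custom design, double-stranded 60-nt probes: 5' GC cap, 34-nt variable region, 24-nt constant primer region; full probe sequence given). Purified or IVT nuclear receptor:RXRα heterodimers (3:1 NR:RXRα, mostly 270:90 nM) or homodimers were incubated for 1 h in PBS with 2% milk and no ligand, then detected with Alexa488 antibodies. Fluorescence from o1-orientation probes (~5 replicates averaged) was converted to z-scores against 500 random hg19 background probes. Variable regions are seed direct-repeat (DR0–DR5) sites, all their single-nucleotide variants and half-site ablations.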

Sequence	PBM binding z-score
GCATACAGGTGAAACGCAGGTAACTCAGGGTGGC	-0.304
ATCGAAAGGTCGGGAGGTGAGTATACAGAAAGGC	2.24
CCAGACAGGTGGAAGGTAACTCAGTCTGGTACGC	-0.365
CAAACTAGGTCACCGGAAGGTCAAACTCCGCATG	6.17
AGAACGAGGACAATGAGTTGATAGCACGGGTGGC	1.75
ACTAGCAGGCCAAGGGTCACTAAAGATTAGTCCG	2.62
TCTTGTGGATCAAAGGTTAAGAAAGCCGAAGCCT	1.54
CAAACTAGGGCACCGGAAGGTCAAAGTCCGCATG	3.69
ATCGAAAGGTCGTGAGGTGAGGATACAGAAAGGC	3.46
CGAACCAGGTCAAGGACAGTGAATCTCCGCACGC	2.22
ACTCGGAGGACTAAGGTCAGAGCTACGCCAGTGA	1.65
TCGAGTGGGTTAGTCGGGGCATTCAGCCAACATA	2.25
TAGCCTAGGTCATGCGGGCCAGTCTAGTGTCGGC	2.82
ACAGACAGGTGAGTGAAGGTAACTCTGCTGGACG	-0.344
AGTCTAAGTTCACTAGGTAACGTAAGATTCAGCT	3.59
TCTTGTTGATCAGCAGGTTAAGAAAGCTGGCCAA	0.36
ATGTCTAGGTAAAAGTTCAGTGAATCCCGAGGAT	1.3
CGAACGAGGGGATGAGTTGATAGCAAATGCCGAT	-0.189
CTCGAAAGGTCGGTCGAGGTGAGTATACGGATAA	2.25
ATCTCTAGGTGACAAGTTCAGTGAAAGAGAGGAC	1.63

Sequence	PBM binding z-score
TCATATAGGTAAACAGGTGCAAGTCCGTAAGTTA	3.49
TAGCCTAGGTCATGCGGGCCAGGATAGTGTCGGC	2.76
CCGACTGGGGAAAAGGTTACCATACTCAGTACGA	0.397
ATCGAAAGGTCGAAGGTGAGTTTACCCACCCGAA	4.33
TGAATGAAGTTATAAGATCAGGGAACGTTGCAAA	-0.457
TCGAGTGGGTTACCAATGGGGCATTCAGCTTTCT	0.0141
GGAACGAGGGCAAAGTTGATAGAATCTGTCGACG	1.34
ACAGGCAGGTGATGAAGGTAACTCAGGCTATCAT	-0.0607
CGAACTAGGTCATTGACACGACAGTGAATAGTAA	2.01
CCTAGCAGGCCAATCTGGGTGACTCAAGGCTTGA	-0.769
TAGCCTAGGTCATGGGCCCGTATACCACGCGAAC	2.07
GTAACGAGGGCAAGTTGATAGCAGAGTTTGATGG	1.09
ACTAGCTGGCCAAGGGTCACTCAAGATTAGTCCG	2.59
ATCTCTAGGTAAAGAAAGTTCAGTGAATGCAAAT	2.17
TATACAGGGTCAAAGGCCCGAGTACGAATGTCGA	4.53
CCAGACAGGTGAAAGGTAACGCAGTCTGGTACGC	0.77
TCATATATGTAAATGCTAGGTGAAAGTCCGATCT	0.934
CAAACTAGGTCAAGGTCGAAGTCGGTTTGTGCCA	3.27
TCATATCGGTAAAGGTGAAAGTCGAACGATATGA	0.691
CCAAGCAGGCCAGGGTCACTCAAGCATTTCGCTT	2.55
